In PubChem BioAssay AID1159580 (chemical genetic matrix, 2015):
Hit rate of the full screen: of about 5,500 compounds, about 2,000 (36%) were called active. Not shown: some 18% with an inconclusive outcome. Rule as the data show it: active = normalized growth mostly below about 0.91 (no sharp cut-off); inconclusive = no clear call, values can overlap the other calls; inactive = mostly above about 0.92. Some of the results follow.

Experiment: chemical genetic growth profiling, strain panel (AID 1159580);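 also: tested at 20 µM; growth read once vehicle control cultures reached saturation at 30 °C; 1 = growth at the plate median or of vehicle wells; lower values mean less growth of the strain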
Settings: S. cerevisiae deletion strains, growth OD

Measured: normalized growth

COC1C=CC23c4cc5c(cc4CN(CC2O)[C@@H]3C1)OCO5 (stereo partly specified)
inactive: locus YAL021C, strain ccr4, stronger effect = lower value 0.974 | locus YAL026C, strain drs2, stronger effect = lower value 0.956 | locus YAL030W, strain snc1, stronger effect = lower value 0.989 | locus YBL061C, strain skt5, stronger effect = lower value 0.967 | locus YBR009C, strain hhf1, stronger effect = lower value 0.969 | locus YBR021W, strain FUR4, stronger effect = lower value 1.01 | locus YBR023C, strain chs3, stronger effect = lower value 0.966 | locus YBR171W, strain sec66, stronger effect = lower value 0.962 | locus YBR229C, strain ROT2, stronger effect = lower value 1.01 | locus YBR231C, strain swc5, stronger effect = lower value 0.963 | locus YBR279W, strain paf1, stronger effect = lower value 0.971 | locus YCL011C, strain gbp2, stronger effect = lower value 0.956 | locus YCL016C, strain dcc1, stronger effect = lower value 0.992 | locus YCL029C, strain bik1, stronger effect = lower value 1 | locus YCL069W, strain vba3, stronger effect = lower value 0.948 | locus YCR088W, strain abp1, stronger effect = lower value 0.971 | locus YDL005C, strain med2, stronger effect = lower value 0.944 | locus YDL035C, strain GPR1, stronger effect = lower value 1.01 | locus YDL040C, strain nat1, stronger effect = lower value 0.975 | locus YDL074C, strain BRE1, stronger effect = lower value 1.05 | locus YDL101C, strain DUN1, stronger effect = lower value 1.04 | locus YDL134C, strain PPH21, stronger effect = lower value 1.03 | locus YDL185W, strain tfp1, stronger effect = lower value 1 | locus YDL192W, strain arf1, stronger effect = lower value 0.982 | locus YDR001C, strain nth1, stronger effect = lower value 0.979 | locus YDR069C, strain doa4, stronger effect = lower value 0.944 | locus YDR101C, strain arx1, stronger effect = lower value 0.962 | locus YDR137W, strain rgp1, stronger effect = lower value 0.933 | locus YDR159W, strain sac3, stronger effect = lower value 0.964 | locus YDR162C, strain NBP2, stronger effect = lower value 1.03 | locus YDR195W, strain ref2 0.962 | locus YDR297W, strain sur2, stronger effect = lower value 0.977 | locus YDR318W, strain mcm21, stronger effect = lower value 0.995 | locus YDR334W, strain swr1, stronger effect = lower value 0.966 | locus YDR335W, strain msn5, stronger effect = lower value 0.959 | locus YDR388W, stronger effect = lower value 1 | locus YDR392W, strain spt3, stronger effect = lower value 1.06 | locus YDR502C, strain sam2, stronger effect = lower value 1.01 | locus YEL003W, strain gim4, stronger effect = lower value 0.972 | locus YEL037C, strain rad23, stronger effect = lower value 0.973 | locus YEL061C, strain CIN8 (second series), stronger effect = lower value 0.945 | locus YER015W, strain faa2, stronger effect = lower value 0.986 | locus YER016W, strain bim1, stronger effect = lower value 0.971 | locus YER110C, stronger effect = lower value 1 | locus YER111C, strain swi4, stronger effect = lower value 0.961 | locus YER155C, strain BEM2 (second series), stronger effect = lower value 0.978 | locus YER155C, strain BEM2, stronger effect = lower value 0.997 | locus YER167W, strain BCK2, stronger effect = lower value 0.992 | locus YFR010W, strain ubp6, stronger effect = lower value 0.939 | locus YGL078C, strain dbp3, stronger effect = lower value 1.03 | locus YGL086W, strain mad1, stronger effect = lower value 0.999 | locus YGL167C, strain pmr1, stronger effect = lower value 0.971 | locus YGL173C, strain kem1, stronger effect = lower value 0.968 | locus YGL227W, strain vid30, stronger effect = lower value 0.979 | locus YGL240W, strain doc1, stronger effect = lower value 0.999 | locus YGL248W, strain PDE1, stronger effect = lower value 1.04 | locus YGL253W, strain hxk2, stronger effect = lower value 0.951 | locus YGR135W, strain pre9, stronger effect = lower value 1.05 | locus YGR229C, strain SMI1, stronger effect = lower value 1.06 | locus YGR252W, strain gcn5, stronger effect = lower value 1.09 | locus YHR013C, strain ard1, stronger effect = lower value 0.95 | locus YHR027C, strain rpn1, stronger effect = lower value 0.977 | locus YHR079C, strain IRE1 (second series), stronger effect = lower value 1.01 | locus YHR094C, strain hxt1, stronger effect = lower value 0.992 | locus YHR129C, strain ARP1, stronger effect = lower value 1.02 | locus YHR142W, strain chs7, stronger effect = lower value 0.956 | locus YHR200W, strain rpn10, stronger effect = lower value 1.01 | locus YIL066C, strain RNR3, stronger effect = lower value 1.02 | locus YIL073C, strain SPO22, stronger effect = lower value 0.964 | locus YIL125W, strain kgd1, stronger effect = lower value 0.981 | locus YIR030C, strain dcg1, stronger effect = lower value 1 | locus YJL092W, strain hpr5, stronger effect = lower value 0.948 | locus YJL095W, strain BCK1 (second series), stronger effect = lower value 0.965 | locus YJL095W, strain BCK1, stronger effect = lower value 1.08 | locus YJL115W, strain asf1, stronger effect = lower value 0.988 | locus YJL129C, strain trk1, stronger effect = lower value 0.976 | locus YJL134W, strain LCB3, stronger effect = lower value 1 | locus YJL154C, strain vps35, stronger effect = lower value 0.968 | locus YJL164C, strain tpk1, stronger effect = lower value 0.973 | locus YJL166W, strain qcr8, stronger effect = lower value 0.965 | locus YJL168C, strain set2, stronger effect = lower value 1.01 | locus YJL187C, strain SWE1 (second series), stronger effect = lower value 1.04 | locus YJL187C, strain SWE1, stronger effect = lower value 0.957 | locus YKL009W, strain mrt4, stronger effect = lower value 1.02 | locus YKL068W, stronger effect = lower value 1 | locus YKL085W, strain MDH1 (second series), stronger effect = lower value 1.01 | locus YKL085W, strain MDH1, stronger effect = lower value 1.01 | locus YKL160W, strain elf1, stronger effect = lower value 0.995 | locus YKR001C, strain vps1, stronger effect = lower value 0.978 | locus YKR026C, strain gcn3, stronger effect = lower value 0.983 | locus YKR091W, strain srl3, stronger effect = lower value 0.98 | locus YLL001W, strain dnm1, stronger effect = lower value 0.973 | locus YLL026W, stronger effect = lower value 1 | locus YLL041C, strain sdh2, stronger effect = lower value 0.969 | locus YLR027C, strain aat2, stronger effect = lower value 0.991 | locus YLR039C, strain RIC1, stronger effect = lower value 1.06 | locus YLR058C, strain SHM2, stronger effect = lower value 1.02 | locus YLR102C, strain apc9, stronger effect = lower value 0.995 | locus YLR221C, strain rsa3, stronger effect = lower value 0.956 | locus YLR258W, strain gsy2, stronger effect = lower value 0.97 | locus YLR262C, strain YPT6 (second series), stronger effect = lower value 0.917 | locus YLR262C, strain YPT6, stronger effect = lower value 1.07 | locus YLR268W, strain sec22, stronger effect = lower value 0.974 | locus YLR320W, strain mms22, stronger effect = lower value 0.975 | locus YLR342W, strain FKS1, stronger effect = lower value 0.99 | locus YLR357W, strain rsc2, stronger effect = lower value 0.967 | locus YLR370C, strain arc18, stronger effect = lower value 0.949 | locus YLR371W, strain rom2, stronger effect = lower value 0.976 | locus YLR384C, strain iki3, stronger effect = lower value 0.966 | locus YLR418C, strain cdc73, stronger effect = lower value 1.04 | locus YML016C, strain PPZ1, stronger effect = lower value 1.01 | locus YML032C, strain rad52, stronger effect = lower value 0.98 | locus YML120C, strain ndi1, stronger effect = lower value 1 | locus YML124C, strain tub3, stronger effect = lower value 0.991 | locus YMR058W, strain fet3, stronger effect = lower value 0.983 | locus YMR078C, strain ctf18, stronger effect = lower value 1.01 | locus YMR125W, strain sto1, stronger effect = lower value 0.922 | locus YMR129W, stronger effect = lower value 0.991 | locus YMR205C, strain PFK2, stronger effect = lower value 0.998 | locus YMR223W, strain ubp8, stronger effect = lower value 0.998 | locus YMR231W, strain pep5, stronger effect = lower value 0.974 | locus YMR263W, strain SAP30, stronger effect = lower value 1.03 | locus YMR307W, strain GAS1, stronger effect = lower value 1.06 | locus YNL067W, strain RPL9B, stronger effect = lower value 1.04 | locus YNL071W, strain lat1, stronger effect = lower value 0.97 | locus YNL153C, strain GIM3, stronger effect = lower value 1.04 | locus YNL209W, strain ssb2, stronger effect = lower value 0.981 | locus YNL233W, strain BNI4, stronger effect = lower value 1.04 | locus YNL248C, strain rpa49, stronger effect = lower value 0.949 | locus YNL250W, strain rad50, stronger effect = lower value 1.03 | locus YNL271C, strain bni1, stronger effect = lower value 0.988 | locus YNL298W, strain CLA4, stronger effect = lower value 0.994 | locus YNL307C, strain MCK1, stronger effect = lower value 1.01 | locus YNL322C, strain KRE1 (second series), stronger effect = lower value 0.935 | locus YNR049C, strain mso1, stronger effect = lower value 0.975 | locus YNR052C, strain pop2, stronger effect = lower value 0.997 | locus YOL012C, strain htz1 0.915 | locus YOL147C, strain pex11, stronger effect = lower value 1 | locus YOR001W, strain rrp6, stronger effect = lower value 0.978 | locus YOR061W, strain CKA2, stronger effect = lower value 0.996 | locus YOR069W, strain VPS5, stronger effect = lower value 1.01 | locus YOR070C, strain gyp1, stronger effect = lower value 0.999 | locus YOR080W, strain dia2, stronger effect = lower value 0.976 | locus YOR106W, strain vam3, stronger effect = lower value 0.992 | locus YOR136W, strain idh2, stronger effect = lower value 1 | locus YOR144C, strain elg1, stronger effect = lower value 0.995 | locus YOR184W, strain ser1, stronger effect = lower value 0.967 | locus YOR265W, strain rbl2, stronger effect = lower value 0.99 | locus YOR270C, strain vph1, stronger effect = lower value 0.847 | locus YOR290C, strain snf2, stronger effect = lower value 0.976 | locus YOR316C, strain cot1, stronger effect = lower value 1 | locus YPL051W, strain arl3, stronger effect = lower value 0.99 | locus YPL055C, strain LGE1, stronger effect = lower value 1.03 | locus YPL078C, strain atp4, stronger effect = lower value 0.986 | locus YPL106C, strain sse1, stronger effect = lower value 0.982 | locus YPL240C, strain hsp82, stronger effect = lower value 0.965 | locus YPR119W, strain clb2, stronger effect = lower value 0.994 | locus YPR141C, strain kar3, stronger effect = lower value 0.993 | locus YPR163C, strain tif3, stronger effect = lower value 1 | locus YPR167C, strain met16, stronger effect = lower value 1 | strain wtn01, stronger effect = lower value 1
